In this assay the target is Muscarinic acetylcholine receptor M1 (Homo sapiens) (UniProt P11229). Put plainly: ACh response enhancement at human M1 – CHO cells, selectivity assay for M5 PAM project (AID 651923).

The source made the active and inactive calls. No rule for the calls is given here.

Chain of Muscarinic acetylcholine receptor M1 (Homo sapiens) (P11229 whole entry, looked up): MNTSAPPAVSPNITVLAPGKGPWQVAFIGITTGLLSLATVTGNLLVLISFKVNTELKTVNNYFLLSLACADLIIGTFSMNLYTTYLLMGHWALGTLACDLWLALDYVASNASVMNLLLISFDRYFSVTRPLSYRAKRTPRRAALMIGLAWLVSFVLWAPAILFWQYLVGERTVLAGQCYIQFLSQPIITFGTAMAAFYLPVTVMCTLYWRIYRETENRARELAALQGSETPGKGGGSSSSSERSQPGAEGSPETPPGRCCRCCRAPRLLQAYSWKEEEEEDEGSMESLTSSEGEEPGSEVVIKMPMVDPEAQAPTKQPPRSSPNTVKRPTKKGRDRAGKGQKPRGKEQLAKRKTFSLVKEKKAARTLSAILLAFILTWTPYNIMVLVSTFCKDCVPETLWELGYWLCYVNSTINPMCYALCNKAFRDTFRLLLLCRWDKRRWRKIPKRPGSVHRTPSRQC

`O=C1C(=O)N(CCOc2ccccc2)c2ccc(OC(F)(F)F)cc21`: the outcome was inactive.

Source of the values: PubChem BioAssay AID651923 (Vanderbilt Specialized Chemistry Center, 2012).
